This is a sample that favours compounds with a hit; in the whole collection about 7.5% have one here.
FLuc counter: firefly luciferase modulation, counter-screen for miR-21 project | P08659 | purified FLuc, Km substrates, luminescence inhibition | Potency, µM (doses to about 57.5 µM), most hits filed as inhibitors | 6.9% of 360,000 active | AID 588342; note: nearly all actives have a fitted effect of over 55% in size
Target sequence (P08659 whole entry, looked up): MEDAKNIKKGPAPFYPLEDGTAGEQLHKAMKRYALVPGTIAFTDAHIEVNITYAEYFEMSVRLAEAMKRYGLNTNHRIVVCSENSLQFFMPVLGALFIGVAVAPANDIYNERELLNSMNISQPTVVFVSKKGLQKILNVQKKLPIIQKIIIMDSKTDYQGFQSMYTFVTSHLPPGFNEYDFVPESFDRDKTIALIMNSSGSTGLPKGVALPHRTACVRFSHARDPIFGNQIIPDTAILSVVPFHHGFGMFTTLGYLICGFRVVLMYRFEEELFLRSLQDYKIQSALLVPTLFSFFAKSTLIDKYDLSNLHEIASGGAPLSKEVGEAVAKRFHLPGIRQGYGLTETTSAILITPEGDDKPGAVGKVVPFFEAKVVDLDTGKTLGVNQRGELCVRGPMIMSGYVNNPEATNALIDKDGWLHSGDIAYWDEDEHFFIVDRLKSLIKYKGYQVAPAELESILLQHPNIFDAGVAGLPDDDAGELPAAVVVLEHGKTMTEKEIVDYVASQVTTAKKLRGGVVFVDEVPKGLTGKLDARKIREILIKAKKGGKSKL
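Purified P. pyralis luciferase (10nM final) with 10uM D-luciferin and 10uM ATP (Km levels) in 50mM Tris acetate pH 7.5, 10mM Mg acetate, 0.01% Tween-20, 0.05% BSA; qHTS 6-point titration, ~60 µM downward; luminescence read.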
Rab9 prom act: activates the Rab9 promoter; Huh7 Rab9 promoter-luciferase reporter, luminescence, 24 h; Potency, µM (highest dose often 9.22 µM), usual class: activators; 2.8% of 320,000 active; note: nearly all actives have a fitted effect of over 60% in size
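Stable Rab9-luc Huh7, 1500 cells/well, 2 h settle; cmpd in DMSO, 24 h, 37 °C/5% CO2; luciferase reagent 10 min RT; luminescence.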
SMN2 splice up: increases expression of the SMN2 splice variant. HEK293 SMN2-luciferase splicing reporter, luminescence, 30-36 h. Potency, µM (titrated, usually from 46.1 µM), hits mostly activators. 2.8% of 210,000 active; note: nearly all actives have a fitted effect of over 55% in size
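HEK293 cells carry an SMN2 […]–luciferase reporter in which exon 7 inclusion puts luciferase in frame. Cells were plated 10-12 h before compound addition, then incubated 30-36 h at 37C. ONE-Glo luminescence was read; sodium butyrate at 4.5 mM final served as control.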
NPC1 promoter act: activators of NPC1 promoter | Huh7 NPC1 promoter luciferase reporter, 24 h | Potency, µM (doses to about 9.22 µM), actives largely listed as activators | 2.4% of 320,000 active; note: nearly all actives have a fitted effect of over 60% in size
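Stably transfected Huh7 (NPC1 promoter→luciferase), 1500 cells/well in Opti-MEM + 10% FBS, 2 h settle, then compound 24 h at 37 °C. Luminescence after 10 min with Amplite reagent.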
ELG1 genotox: inducers of genotoxicity in HEK293T ELG1-luciferase cells; HEK293T ELG1-luciferase reporter, luminescence, 16 h; Potency, µM (doses to about 46 µM), hits mostly activators; 1.3% of 330,000 active; AID 504466; note: nearly all actives have a fitted effect of over 60% in size
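Reporter readout depends on ELG1 protein level, which increases with genetic stress. After 16 hr compound exposure at 37 °C, luciferase activity was quantified using ONE-Glo.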
Hits are given with their value; n = inactive; u = inconclusive; x = not tested or not shown; [ ] = remark or other dose. Calls come from the whole dose curve; as a rule, active = well fitted curve in the direction sought with a large enough effect; inconclusive = small, poorly fitted or top-dose-only effect, or another doubt; inactive = no such curve, though single readings can be large; an effect the other way counts as inactive or inconclusive.

SMILES	FLuc counter	Rab9 prom act	SMN2 splice up	NPC1 promoter act	ELG1 genotox
Cc1cc(=O)oc2cc(NC(=S)NCc3ccccn3)ccc12	n	n	n	n	n
COC(=O)N(C)c1nc2ccccc2s1	23.9µM	n	n	n	u
COc1ccc(C(c2c(C)[nH]n(-c3ccccc3)c2=O)c2c(C)[nH]n(-c3ccccc3)c2=O)cc1OC	19µM	n	n	n	n
CCCNC(=O)C1(O)c2cc(Br)ccc2NC(=O)N1c1ccc(Cl)cc1 (stereo unspecified)	n	n	x	n	n
COc1ccccc1C(=O)NNC(=O)c1ccccc1F	15.1µM	n	25.1µM	u	u
CCc1ccccc1NC(=O)Nc1cc(C(=O)NCc2ccc(C(C)C)cc2)ccc1N1CCCC1	n	x	x	x	x
COc1ccc(C(=O)c2cn(CC(=O)Nc3cc(C)ccc3C)c3nc(C)ccc3c2=O)cc1	n	x	x	x	x
Cc1ccc(Cl)c(OCCN2CCc3ccccc3C2)c1	u	n	x	n	n
O=C(N/N=C/c1cccc(Br)c1)c1ccc(Cn2cc(Br)cn2)o1	13µM	n	n	n	n
O=C(O)c1ccccc1C(=O)Nc1ccc(Br)c2cccnc12	24µM	n	n	n	n
CCOc1ccc(OCc2cccc(C(=O)N3CCOCC3)c2)cc1	0.301µM	0.0891µM	0.355µM	0.0891µM	0.13µM
O=C(N/N=C/C(Cl)=C/c1ccccc1)c1ccco1	5.36µM	1.41µM	x	2.24µM	u
CCOc1cc(C(=S)N2CCOCC2)ccc1OS(=O)(=O)c1ccccc1[N+](=O)[O-]	n	n	n	n	n
O=c1cc2c(nn1Cc1cccc([N+](=O)[O-])c1)-c1ccccc1CC2	n	n	n	n	n
CC(C)(C)c1ccc(NC(=O)c2c(F)cccc2Cl)cc1	16.9µM	u	x	n	n
Cc1ccc2c(c1)C(c1ccc(F)cc1)N(C(=O)c1ccc(S(=O)(=O)N3CCCCC3)cc1)CC(=O)N2 (stereo unspecified)	n	x	n	x	x
O=C(c1cccnc1)N1CCN(c2ccc3ccccc3n2)CC1	n	n	n	n	n
Cc1ccccc1OCC(=O)Nc1nnc(S(=O)(=O)N(C)c2ccccc2)s1	0.95µM	x	x	x	x
CCc1ccc(C(=O)OCC(=O)c2c(N)n(CC(C)C)c(=O)n(C)c2=O)cc1	n	n	n	n	n
O=C(NC(=S)N1CCN(C/C=C/c2ccccc2)CC1)c1ccc(Cl)nc1	n	n	x	n	n
CCc1cccc(C)c1NS(=O)(=O)c1ccc2c(c1)NC(=O)C(C)C(=O)N2 (stereo unspecified)	n	x	x	x	x
N/C(=N\OC(=O)c1ccc([N+](=O)[O-])cc1Cl)c1ccccn1	0.12µM	0.32µM	x	u	0.33µM
Cc1ccc(NC(=O)C2=C(O)c3ccccc3N(C)S2(=O)=O)cc1	15µM	n	n	n	n
CCc1ccc(/C=C2\Oc3ccc(C(=O)OC)cc3C2=O)cc1	u	u	u	n	n
Nc1ccc(Oc2ccc3c(c2)C(=O)N(CC2CCCO2)C3=O)cc1 (stereo unspecified)	9.5µM	u	x	u	u
SMILES	FLuc counter	Rab9 prom act	SMN2 splice up	NPC1 promoter act	ELG1 genotox
O=C(NCCCc1nc2ccccc2n1Cc1ccccc1Cl)c1ccco1	n	x	n	x	x
COc1ccc(OC)c(C2CC(=O)Nc3cc(OC)c(OC)c(OC)c32)c1 (stereo unspecified)	n	n	u	n	18.4µM
C=CCNc1nc2c3ccccc3n(C(C)=O)c2s1	24µM	n	n	n	u
COc1cc(-c2[o+]c3cc(O)cc(O)c3cc2O)cc(O)c1O	x	x	n[9.22 µM]	x	x
O=C(Nc1cccc(-c2nc3ccccc3s2)c1)c1cc(-n2cnnc2)ccc1Cl	6.7µM	n	x	n	n
C(=N\n1cnnc1)/c1cn(-c2cccs2)nc1-c1ccccc1	7.6µM	n	u	n	u
CCCCC(=O)N1CCN(c2nc3ccc(Cl)cc3s2)CC1	11µM	n	x	u	u
CCN(CC)c1ccc(NC(=O)CN(C)S(=O)(=O)c2cccc3nsnc23)c(C)c1	n	x	n	x	x
N/C(Cc1cccs1)=N\OC(=O)COc1ccc(Cl)cc1Cl	15.1µM	n	n	n	16.4µM
CC(=O)Nc1ccc(N=Nc2ccc(O)cc2)cc1	10.7µM	3.55µM	n[1.84 µM]	u	u
COc1ccc(C)cc1NC(=O)c1ccc2c(=O)n3c(nc2c1)CCCCC3	n	n	n	n	n

Bioassay records from PubChem BioAssay.
